Source: the supplement of paper PMC11732987, “Enantioselective OTUD7B fragment discovery through chemoproteomics screening and high-throughput optimisation” (Communications Chemistry, 2025)

How the values were obtained:
Test in all cases: log2 ratio of Biotin-Ahx-Ub-VS probe labelling (fragment/DMSO); higher = less target engagement (more negative = stronger competition), active = hit call of the paper (q ≤ 0.05, log2 ratio ≤ -1)
Details in all cases: compound concentration: 200 uM; treatment time: 3 h
OTUD6B = molecular target: T1, OTUD6B (UniProt Q8N6M0)
T1 sequence (whole entry): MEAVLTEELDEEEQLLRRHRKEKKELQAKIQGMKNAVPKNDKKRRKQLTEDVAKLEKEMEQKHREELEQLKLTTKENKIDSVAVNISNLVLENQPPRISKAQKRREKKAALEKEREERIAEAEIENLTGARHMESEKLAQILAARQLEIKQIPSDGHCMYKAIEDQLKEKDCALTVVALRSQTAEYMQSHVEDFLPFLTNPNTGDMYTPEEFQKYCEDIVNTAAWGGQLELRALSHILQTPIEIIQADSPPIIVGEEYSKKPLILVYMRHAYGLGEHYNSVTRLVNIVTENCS
In short: (§1)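 Fragment (200 µM) or vehicle was incubated for 3 h with triplicate HEK293T lysate samples of 495 µg, which were then treated with Biotin-Ahx-Ub-VS at 0.5 µM final for 1 h. Labelled DUBs were enriched on NeutrAvidin, digested with LysC and trypsin, and analysed by diaPASEF LC-MS/MS. Values are average log2 fragment/vehicle ratios from an unpaired t-test on global-median-normalised Spectronaut label-free quantities, using proteins with ≥2 unique peptides.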

OTUD7B = molecular target: T2, OTUD7B (UniProt Q6GQQ9)
T2 sequence (whole entry): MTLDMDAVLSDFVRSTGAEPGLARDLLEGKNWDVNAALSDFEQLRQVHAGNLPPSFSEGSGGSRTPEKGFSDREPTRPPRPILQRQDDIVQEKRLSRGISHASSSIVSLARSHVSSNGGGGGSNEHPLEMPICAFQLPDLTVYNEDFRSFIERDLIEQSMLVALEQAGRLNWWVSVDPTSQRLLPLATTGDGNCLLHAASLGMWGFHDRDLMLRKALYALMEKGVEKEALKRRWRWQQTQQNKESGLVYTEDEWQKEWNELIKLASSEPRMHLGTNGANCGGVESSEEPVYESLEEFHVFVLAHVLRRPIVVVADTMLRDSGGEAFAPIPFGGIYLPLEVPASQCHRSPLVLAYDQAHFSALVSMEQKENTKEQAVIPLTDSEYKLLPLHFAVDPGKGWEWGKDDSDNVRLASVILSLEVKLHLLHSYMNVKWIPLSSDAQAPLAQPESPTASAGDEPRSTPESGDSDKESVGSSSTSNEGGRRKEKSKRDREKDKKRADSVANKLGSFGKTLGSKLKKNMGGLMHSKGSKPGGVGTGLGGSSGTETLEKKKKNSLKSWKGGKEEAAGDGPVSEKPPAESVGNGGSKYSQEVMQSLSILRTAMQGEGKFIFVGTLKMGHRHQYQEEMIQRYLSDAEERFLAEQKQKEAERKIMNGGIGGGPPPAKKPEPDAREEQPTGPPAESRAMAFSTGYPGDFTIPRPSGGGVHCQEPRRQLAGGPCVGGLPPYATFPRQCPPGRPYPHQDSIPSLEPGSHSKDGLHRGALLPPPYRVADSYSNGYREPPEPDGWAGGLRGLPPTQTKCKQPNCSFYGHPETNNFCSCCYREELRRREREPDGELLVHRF
In short: as §1

PRPF8 = PRPF8 (UniProt Q6P2Q9)
In short: as §1

PSMD7 = molecular target: T3, PSMD7 (UniProt P51665)
T3 sequence (whole entry): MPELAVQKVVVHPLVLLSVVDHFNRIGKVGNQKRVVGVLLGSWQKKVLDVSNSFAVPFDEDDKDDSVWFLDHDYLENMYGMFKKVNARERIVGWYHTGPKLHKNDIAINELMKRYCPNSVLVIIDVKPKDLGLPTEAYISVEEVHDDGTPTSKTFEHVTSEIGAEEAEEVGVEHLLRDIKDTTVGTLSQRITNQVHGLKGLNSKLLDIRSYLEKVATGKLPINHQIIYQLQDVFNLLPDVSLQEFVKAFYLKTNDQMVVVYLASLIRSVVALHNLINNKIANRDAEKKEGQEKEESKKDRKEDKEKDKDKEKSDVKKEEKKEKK
In short: as §1

UCHL1 = UCHL1 (UniProt P09936)
In short: as §1

UCHL3 = molecular target: T4, UCHL3 (UniProt P15374)
T4 sequence (whole entry): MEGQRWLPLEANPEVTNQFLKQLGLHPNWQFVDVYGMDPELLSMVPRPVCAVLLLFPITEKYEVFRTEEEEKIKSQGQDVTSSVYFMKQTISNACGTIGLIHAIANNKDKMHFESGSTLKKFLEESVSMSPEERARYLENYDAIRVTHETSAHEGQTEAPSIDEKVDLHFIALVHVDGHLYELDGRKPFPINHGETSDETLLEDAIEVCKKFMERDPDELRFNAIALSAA
In short: as §1

UCHL5 = molecular target: T5, UCHL5 (UniProt Q9Y5K5)
T5 sequence (whole entry): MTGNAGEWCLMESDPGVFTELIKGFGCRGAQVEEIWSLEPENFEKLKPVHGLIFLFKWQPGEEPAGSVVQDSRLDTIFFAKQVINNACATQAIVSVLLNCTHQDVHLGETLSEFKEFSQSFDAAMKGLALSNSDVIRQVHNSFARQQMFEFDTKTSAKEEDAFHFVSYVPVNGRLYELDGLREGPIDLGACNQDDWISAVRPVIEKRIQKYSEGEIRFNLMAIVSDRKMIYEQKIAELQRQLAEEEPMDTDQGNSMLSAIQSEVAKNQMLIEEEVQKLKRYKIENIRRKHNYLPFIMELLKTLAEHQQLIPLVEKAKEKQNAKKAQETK
In short: as §1

USP10 = USP10 (UniProt Q14694)
In short: as §1

USP15 = molecular target: T6, USP15 (UniProt Q9Y4E8)
T6 sequence (whole entry): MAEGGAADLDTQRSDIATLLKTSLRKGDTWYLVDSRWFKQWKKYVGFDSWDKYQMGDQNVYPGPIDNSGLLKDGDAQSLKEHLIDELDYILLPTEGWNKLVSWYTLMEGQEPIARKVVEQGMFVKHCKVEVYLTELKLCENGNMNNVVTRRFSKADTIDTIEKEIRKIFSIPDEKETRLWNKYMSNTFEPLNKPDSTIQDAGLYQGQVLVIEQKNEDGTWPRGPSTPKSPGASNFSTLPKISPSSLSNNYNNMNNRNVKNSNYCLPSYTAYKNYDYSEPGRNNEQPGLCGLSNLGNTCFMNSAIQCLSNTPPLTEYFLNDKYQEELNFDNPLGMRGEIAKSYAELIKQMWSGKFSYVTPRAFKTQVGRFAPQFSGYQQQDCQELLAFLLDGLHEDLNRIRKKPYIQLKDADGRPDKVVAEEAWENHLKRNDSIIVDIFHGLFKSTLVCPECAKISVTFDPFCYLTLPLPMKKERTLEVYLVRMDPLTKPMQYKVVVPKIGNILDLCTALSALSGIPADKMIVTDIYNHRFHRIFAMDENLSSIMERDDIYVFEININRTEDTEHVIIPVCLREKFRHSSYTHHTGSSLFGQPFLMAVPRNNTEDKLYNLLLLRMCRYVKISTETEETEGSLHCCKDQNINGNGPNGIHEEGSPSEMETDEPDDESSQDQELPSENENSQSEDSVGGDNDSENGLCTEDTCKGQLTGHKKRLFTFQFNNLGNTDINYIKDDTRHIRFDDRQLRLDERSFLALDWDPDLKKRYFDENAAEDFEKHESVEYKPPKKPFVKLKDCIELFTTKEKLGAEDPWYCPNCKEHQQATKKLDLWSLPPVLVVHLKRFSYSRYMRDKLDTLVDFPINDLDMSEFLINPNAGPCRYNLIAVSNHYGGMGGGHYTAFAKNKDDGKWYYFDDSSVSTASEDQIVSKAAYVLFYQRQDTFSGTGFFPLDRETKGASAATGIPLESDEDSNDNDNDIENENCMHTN
In short: as §1

USP16 = USP16 (UniProt Q9Y5T5)
In short: as §1

Measured: log2 ratio of Biotin-Ahx-Ub-VS probe labelling

USP10, sequence (Q14694 whole entry): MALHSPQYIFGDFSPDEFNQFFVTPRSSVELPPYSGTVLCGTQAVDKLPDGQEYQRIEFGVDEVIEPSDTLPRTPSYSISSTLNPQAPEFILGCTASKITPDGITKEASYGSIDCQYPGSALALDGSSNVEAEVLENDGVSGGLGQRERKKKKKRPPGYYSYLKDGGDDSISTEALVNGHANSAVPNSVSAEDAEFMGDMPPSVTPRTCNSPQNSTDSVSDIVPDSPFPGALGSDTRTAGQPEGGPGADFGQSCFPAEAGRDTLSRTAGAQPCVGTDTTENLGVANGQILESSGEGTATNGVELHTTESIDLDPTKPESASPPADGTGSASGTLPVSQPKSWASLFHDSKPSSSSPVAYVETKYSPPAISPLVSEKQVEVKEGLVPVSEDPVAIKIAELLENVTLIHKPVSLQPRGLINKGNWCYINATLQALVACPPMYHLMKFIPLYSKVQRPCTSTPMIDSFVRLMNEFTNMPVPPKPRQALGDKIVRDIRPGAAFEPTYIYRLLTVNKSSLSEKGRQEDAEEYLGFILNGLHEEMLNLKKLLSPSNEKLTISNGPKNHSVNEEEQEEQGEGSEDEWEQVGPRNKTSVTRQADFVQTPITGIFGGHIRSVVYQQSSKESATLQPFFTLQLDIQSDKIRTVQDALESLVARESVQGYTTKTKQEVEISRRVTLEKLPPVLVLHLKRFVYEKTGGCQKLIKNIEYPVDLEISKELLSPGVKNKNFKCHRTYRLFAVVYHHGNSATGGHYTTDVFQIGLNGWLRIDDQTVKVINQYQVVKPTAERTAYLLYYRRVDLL
UCHL1, sequence (P09936 whole entry, looked up): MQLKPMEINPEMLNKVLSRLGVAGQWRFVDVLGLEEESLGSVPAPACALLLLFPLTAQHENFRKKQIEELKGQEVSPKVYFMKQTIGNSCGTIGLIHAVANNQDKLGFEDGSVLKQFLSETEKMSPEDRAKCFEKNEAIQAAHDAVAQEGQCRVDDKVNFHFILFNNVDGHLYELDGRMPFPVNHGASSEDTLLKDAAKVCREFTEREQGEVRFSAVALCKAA
USP16, sequence (Q9Y5T5 whole entry, looked up): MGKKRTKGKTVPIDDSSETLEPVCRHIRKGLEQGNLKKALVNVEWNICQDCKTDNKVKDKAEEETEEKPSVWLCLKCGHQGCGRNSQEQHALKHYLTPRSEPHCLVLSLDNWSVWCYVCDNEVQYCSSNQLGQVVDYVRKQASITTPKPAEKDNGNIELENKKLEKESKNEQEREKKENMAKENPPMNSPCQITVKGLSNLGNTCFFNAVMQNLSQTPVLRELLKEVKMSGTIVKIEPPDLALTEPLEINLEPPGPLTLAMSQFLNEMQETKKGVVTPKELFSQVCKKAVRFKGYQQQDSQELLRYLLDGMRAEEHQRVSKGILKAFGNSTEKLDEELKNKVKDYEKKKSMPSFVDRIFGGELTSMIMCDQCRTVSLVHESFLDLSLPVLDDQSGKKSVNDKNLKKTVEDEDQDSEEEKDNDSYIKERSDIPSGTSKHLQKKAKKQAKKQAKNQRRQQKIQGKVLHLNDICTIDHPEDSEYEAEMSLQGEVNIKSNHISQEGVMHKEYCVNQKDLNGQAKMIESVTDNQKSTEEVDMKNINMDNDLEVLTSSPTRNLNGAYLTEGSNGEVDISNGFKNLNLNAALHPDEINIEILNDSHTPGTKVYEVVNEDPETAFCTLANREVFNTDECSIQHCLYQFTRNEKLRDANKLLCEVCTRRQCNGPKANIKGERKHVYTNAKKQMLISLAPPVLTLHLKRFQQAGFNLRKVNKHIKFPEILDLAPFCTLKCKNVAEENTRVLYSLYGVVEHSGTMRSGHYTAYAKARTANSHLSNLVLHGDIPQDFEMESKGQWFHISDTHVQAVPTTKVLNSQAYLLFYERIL

Cl.Cn1nccc1C(NC(=O)CCl)c1ccccc1 (stereo not given)
inactive: OTUD6B -0.147 | OTUD7B -0.872 | PRPF8 0.0203 | PSMD7 -0.597 | UCHL3 0.209 | UCHL5 -0.353 | USP10 -0.0201 | USP15 -0.218 | USP16 -0.0928
active: UCHL1 -1.03
